Measured values: the supplement of paper PMC10849652
The full data set covers some 8,800 targets. This sample favours those with a hit. About 0.5% of all pairs of compound and target were hits. A number with no mark means an inactive call.

Key:
Experiment in all cases: log2 fold change, soluble protein after heating vs DMSO (PISA); higher = thermal stabilisation; K562 lysate, 10 uM; active = over 0.2 and 3.5 SD of the protein, either way, in both replicates (recomputed)
[1] = compound: C1=CC=C(C=C1)[C@H](COC2=CC3=C(C=C2)NC(=O)N3)NC(=O)C4=CC=CN(C4=O)CC5=CC(=C(C=C5)F)F
Procedure, shortened: (§1)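 K562 pellets were dounce-homogenised in PBS pH 7.4 containing 1 mM MgCl2, and the crude extract, at 1 mg/mL protein, was exposed to 10 μM compound for 30 min. Aliquots were heated for 3 min across 48°C-58°C, pooled, brought to 0.5% NP-40 at 4°C and spun at 21,000xg for 90 min, with the supernatant taken as soluble protein. TMTpro 16plex LC-MS/MS with equalised channel sums quantified that protein. Values are log-two fold changes in thermal stability relative to solvent controls, taken from duplicates.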

[2] = compound: CC1=C(SC2=C1C(=N[C@H](C3=NN=C(N32)C)CC(=O)N)C4=CC=C(C=C4)Cl)C
Procedure, shortened: as §1

[3] = compound: CC1=C2C(=CC=C1)N=C(N(C2=O)C3=CC=CC=C3C)CN4C=NC5=C(N=CN=C54)N
Procedure, shortened: as §1

[4] = compound: Cc1sc2c(c1C)C(c1ccc(Cl)cc1)=N[C@@H](CC(=O)OC(C)(C)C)c1nnc(C)n1-2
Procedure, shortened: as §1

[5] = compound: c1ccc([C@@H]2C[C@H]2NC2CCNCC2)cc1
Procedure, shortened: as §1

UniProt Q9H0R6, sequence (Q9H0R6 whole entry, looked up): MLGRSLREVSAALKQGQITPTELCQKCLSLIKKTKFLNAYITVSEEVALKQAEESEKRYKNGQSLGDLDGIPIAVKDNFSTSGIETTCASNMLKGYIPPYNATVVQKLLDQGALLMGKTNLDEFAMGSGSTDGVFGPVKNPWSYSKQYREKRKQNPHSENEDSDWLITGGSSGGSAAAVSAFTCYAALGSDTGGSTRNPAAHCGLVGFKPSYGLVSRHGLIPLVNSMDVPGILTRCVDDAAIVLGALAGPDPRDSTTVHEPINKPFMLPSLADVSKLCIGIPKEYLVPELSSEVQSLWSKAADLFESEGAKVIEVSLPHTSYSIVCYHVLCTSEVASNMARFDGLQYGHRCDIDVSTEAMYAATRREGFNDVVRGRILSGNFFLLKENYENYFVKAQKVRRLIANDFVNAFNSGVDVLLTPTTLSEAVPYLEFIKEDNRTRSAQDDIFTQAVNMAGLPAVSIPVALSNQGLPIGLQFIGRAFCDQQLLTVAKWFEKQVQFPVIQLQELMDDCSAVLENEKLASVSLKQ
UniProt Q9Y3T6, sequence (Q9Y3T6 whole entry, looked up, one chain of several): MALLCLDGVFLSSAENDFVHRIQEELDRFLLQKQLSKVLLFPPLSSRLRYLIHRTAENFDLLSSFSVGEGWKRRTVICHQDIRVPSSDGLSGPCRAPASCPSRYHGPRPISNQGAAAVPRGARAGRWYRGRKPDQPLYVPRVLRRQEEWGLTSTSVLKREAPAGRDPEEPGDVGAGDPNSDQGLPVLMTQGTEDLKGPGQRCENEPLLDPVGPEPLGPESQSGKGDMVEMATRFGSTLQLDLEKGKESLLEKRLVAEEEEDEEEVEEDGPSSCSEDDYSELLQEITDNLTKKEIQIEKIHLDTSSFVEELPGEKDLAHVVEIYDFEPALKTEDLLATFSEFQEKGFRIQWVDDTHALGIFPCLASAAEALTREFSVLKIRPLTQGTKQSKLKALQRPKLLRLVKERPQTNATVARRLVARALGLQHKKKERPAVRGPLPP
UniProt P52756, sequence (P52756 whole entry, looked up): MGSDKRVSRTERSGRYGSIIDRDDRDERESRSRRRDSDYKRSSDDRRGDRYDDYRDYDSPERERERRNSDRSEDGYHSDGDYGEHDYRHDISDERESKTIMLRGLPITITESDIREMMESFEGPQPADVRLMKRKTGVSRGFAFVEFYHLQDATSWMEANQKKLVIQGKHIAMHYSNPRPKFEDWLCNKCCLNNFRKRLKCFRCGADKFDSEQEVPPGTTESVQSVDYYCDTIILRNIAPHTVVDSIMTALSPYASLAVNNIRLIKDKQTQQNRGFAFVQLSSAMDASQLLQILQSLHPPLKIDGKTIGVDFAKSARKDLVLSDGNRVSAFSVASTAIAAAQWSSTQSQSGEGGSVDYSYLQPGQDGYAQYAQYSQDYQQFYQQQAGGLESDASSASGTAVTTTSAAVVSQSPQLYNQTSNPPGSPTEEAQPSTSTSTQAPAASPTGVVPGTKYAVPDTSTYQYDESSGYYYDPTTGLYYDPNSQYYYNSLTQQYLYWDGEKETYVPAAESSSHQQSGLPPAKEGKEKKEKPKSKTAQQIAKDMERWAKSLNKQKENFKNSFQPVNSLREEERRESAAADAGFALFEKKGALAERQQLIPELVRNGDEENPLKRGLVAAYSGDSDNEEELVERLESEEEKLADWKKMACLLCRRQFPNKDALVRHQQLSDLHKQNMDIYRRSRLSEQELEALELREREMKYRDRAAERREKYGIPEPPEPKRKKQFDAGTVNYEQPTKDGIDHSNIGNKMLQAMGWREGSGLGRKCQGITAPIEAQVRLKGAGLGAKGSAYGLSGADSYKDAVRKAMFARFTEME
UniProt Q86U06, sequence (Q86U06 whole entry, looked up): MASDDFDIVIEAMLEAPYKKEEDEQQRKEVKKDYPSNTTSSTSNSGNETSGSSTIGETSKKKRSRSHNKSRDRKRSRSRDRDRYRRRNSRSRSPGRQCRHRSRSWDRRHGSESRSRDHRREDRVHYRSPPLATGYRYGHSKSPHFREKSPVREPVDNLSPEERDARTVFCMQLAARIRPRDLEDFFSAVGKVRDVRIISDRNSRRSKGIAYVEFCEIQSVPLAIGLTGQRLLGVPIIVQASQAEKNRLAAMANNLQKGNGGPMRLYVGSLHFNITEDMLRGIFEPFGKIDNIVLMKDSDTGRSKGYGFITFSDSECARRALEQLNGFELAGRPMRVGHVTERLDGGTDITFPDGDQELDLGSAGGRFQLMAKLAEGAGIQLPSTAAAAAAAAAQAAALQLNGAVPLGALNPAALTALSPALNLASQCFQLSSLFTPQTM
UniProt P53805, sequence (P53805 whole entry, looked up): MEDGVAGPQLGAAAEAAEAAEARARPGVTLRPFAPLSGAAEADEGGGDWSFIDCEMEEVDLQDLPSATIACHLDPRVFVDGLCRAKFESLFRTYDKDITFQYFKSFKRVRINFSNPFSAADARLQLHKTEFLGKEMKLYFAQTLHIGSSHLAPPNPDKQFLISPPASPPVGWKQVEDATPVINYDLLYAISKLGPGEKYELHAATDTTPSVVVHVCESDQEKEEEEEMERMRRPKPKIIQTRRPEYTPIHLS
UniProt Q8N122, sequence (Q8N122 whole entry, looked up): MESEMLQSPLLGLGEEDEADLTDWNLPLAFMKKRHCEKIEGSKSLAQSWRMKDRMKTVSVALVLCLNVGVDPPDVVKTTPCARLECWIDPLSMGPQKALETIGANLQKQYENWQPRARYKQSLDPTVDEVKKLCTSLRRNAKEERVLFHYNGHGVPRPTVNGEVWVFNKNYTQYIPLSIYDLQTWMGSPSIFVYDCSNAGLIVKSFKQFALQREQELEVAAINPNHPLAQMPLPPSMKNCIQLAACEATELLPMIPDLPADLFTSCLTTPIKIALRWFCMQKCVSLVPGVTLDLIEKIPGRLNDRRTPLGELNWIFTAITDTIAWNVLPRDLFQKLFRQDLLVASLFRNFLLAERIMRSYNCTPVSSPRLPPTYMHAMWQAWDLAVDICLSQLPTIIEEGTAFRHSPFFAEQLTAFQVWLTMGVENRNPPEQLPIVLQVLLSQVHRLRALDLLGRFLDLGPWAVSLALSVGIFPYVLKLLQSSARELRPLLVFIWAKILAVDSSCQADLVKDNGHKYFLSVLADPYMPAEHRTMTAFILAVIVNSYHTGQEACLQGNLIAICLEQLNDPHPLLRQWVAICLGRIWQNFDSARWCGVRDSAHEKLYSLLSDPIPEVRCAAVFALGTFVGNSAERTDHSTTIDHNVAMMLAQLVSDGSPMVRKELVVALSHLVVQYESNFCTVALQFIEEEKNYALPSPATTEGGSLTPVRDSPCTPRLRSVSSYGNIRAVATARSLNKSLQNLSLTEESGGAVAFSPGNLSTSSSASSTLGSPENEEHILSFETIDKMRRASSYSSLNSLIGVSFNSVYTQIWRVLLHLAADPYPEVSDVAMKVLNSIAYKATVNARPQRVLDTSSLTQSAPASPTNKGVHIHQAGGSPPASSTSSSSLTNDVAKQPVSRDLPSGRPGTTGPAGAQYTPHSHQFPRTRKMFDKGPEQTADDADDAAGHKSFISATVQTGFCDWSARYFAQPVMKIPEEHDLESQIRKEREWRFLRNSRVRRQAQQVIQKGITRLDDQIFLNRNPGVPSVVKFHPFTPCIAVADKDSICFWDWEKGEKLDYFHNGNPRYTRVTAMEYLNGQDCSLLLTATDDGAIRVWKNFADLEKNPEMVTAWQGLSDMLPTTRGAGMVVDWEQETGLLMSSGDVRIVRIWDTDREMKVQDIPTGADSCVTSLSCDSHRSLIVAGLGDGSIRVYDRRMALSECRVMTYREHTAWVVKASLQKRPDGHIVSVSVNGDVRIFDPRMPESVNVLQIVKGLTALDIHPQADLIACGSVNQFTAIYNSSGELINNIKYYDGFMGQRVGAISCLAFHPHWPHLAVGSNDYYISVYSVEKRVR
UniProt P31949, sequence (P31949 whole entry, looked up): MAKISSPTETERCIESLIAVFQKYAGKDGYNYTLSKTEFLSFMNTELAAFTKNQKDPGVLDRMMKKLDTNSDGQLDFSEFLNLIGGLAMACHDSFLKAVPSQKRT
UniProt Q9GZR2, sequence (Q9GZR2 whole entry, looked up): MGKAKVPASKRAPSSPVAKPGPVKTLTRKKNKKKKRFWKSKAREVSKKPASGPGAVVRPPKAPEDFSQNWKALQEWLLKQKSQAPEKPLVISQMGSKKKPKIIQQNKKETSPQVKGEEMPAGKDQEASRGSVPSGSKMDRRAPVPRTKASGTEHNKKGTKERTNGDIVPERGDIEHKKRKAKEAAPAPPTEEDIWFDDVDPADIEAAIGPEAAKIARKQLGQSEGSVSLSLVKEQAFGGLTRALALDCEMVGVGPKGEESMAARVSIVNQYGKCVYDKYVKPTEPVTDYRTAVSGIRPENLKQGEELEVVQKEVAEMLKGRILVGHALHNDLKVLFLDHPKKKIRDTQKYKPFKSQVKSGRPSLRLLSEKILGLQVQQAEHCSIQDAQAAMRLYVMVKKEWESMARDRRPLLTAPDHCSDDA
UniProt P61586, sequence (P61586 whole entry, looked up): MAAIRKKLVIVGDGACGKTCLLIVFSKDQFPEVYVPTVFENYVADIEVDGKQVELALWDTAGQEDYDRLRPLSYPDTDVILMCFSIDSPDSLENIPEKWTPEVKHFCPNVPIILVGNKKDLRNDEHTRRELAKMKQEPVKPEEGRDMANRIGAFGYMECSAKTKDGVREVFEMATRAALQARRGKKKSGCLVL
UniProt O15541, sequence (O15541 whole entry, looked up): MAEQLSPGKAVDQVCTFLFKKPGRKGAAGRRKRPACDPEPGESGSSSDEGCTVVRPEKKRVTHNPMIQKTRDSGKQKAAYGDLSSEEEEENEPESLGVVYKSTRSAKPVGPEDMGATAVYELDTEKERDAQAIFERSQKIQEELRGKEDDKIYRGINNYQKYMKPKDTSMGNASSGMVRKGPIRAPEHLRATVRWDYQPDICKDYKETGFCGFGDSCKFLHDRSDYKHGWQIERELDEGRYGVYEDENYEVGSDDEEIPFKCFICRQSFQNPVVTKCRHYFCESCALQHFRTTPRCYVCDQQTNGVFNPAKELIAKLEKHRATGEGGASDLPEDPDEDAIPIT

Row | Target | log2 fold change [1] | log2 fold change [2] | log2 fold change [3] | log2 fold change [4] | log2 fold change [5]
1 | RCAN1 (UniProt P53805) | 0.141 | -0.074 | -0.063 | -0.026 | 0.026
2 | S100A11 (UniProt P31949) | 0.029 | -0.075 | -0.002 | -0.029 | -0.005
3 | RPTOR (UniProt Q8N122) | 0.015 | -0.024 | 0.035 | -0.008 | 0.04
4 | RPL27 (UniProt P61353) | 0.034 | 0.031 | 0.003 | 0.008 | 0.101
5 | RNF123 (UniProt Q5XPI4) | -0.019 | -0.024 | 0.019 | 0.005 | 0.047
6 | RNF113A (UniProt O15541) | 0.047 | -0.022 | -0.018 | -0.065 | -0.066
7 | RCC1 isoform 2 (UniProt P18754) | 0.023 | 0.026 | -0.013 | 0.045 | 0.014
8 | RPS6KA1 (UniProt Q15418) | -0.073 | -0.064 | -0.045 | 0.015 | -0.047
9 | RAPGEF2, A0A2R8YGD3 | -0.043 | 0.021 | -0.046 | -0.003 | -0.32 (active)
10 | RALA (UniProt P11233) | -0.013 | 0.071 | -0.008 | -0.004 | -0.225
11 | RHOA (UniProt P61586) | 0.177 | 0.06 | 0.038 | 0.02 | 0.07
12 | REXO4 (UniProt Q9GZR2) | 0.009 | -0.003 | 0.029 | 0.051 | 0.138
13 | RPS4X (UniProt P62701) | 0.02 | 0.029 | -0.009 | 0.044 | 0.066
14 | QRSL1 (UniProt Q9H0R6) | -0.005 | -0.056 | -0.101 | 0.041 | 0.094
15 | RCOR3 isoform 3 (UniProt Q9P2K3) | -0.026 | 0.009 | 0.046 | 0.011 | 0.394 (active)
16 | RBM23 isoform 2 (UniProt Q86U06) | -0.118 | -0.084 | 0.06 | 0.011 | -0.002
17 | RBM5 (UniProt P52756) | -0.074 | 0.08 | 0.062 | 0.146 | 0.103
18 | R3HCC1 (UniProt Q9Y3T6) | 0.014 | 0.015 | 0.006 | -0.014 | -0.047
19 | SCAF1 (UniProt Q9H7N4) | 0.112 | -0.492 (active) | 0.002 | -0.007 | 0.019
20 | RBM8A (UniProt Q9Y5S9) | 0.066 | 0.01 | -0.061 | 0.084 | 0.171
